Assay results as given in PubChem BioAssay AID492973 (The Scripps Research Institute Molecular Screening Center, 2010).
Values without a mark were called inactive. The source made the active and inactive calls.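 Rule for the calls: active = inhibition above 50% of the enzyme in parasite cell lysate; inactive = the rest.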

Assay: malaria lysate leucine aminopeptidase inhibition – cell lysate, fluorescence, Plasmodium falciparum lysate, powder samples, late-stage follow-up (AID 492973)
Conditions: P. falciparum cell lysate, H-Leu-NHMec fluorescence; at 5 µM; hits give high values

SMILES	inhibition
Cc1cc(C(=O)COC(=O)c2ccc[nH]c2=O)c(C)n1-c1ccccc1	36%
CCc1cc2cc(OC)ccc2nc1SCC(=O)Nc1cc(OC)c(OC)cc1C(=O)O	68% (active)
Cc1ccc(-c2c(C)sc(NC(=O)[C@@H]3C4CCC(O4)[C@@H]3C(=O)O)c2C(=O)OC(C)C)cc1 (stereo partly specified)	23%
COC(=O)c1c(NC(=O)[C@H]2CC=CC[C@H]2C(=O)O)sc(C)c1C	31%
COc1ccc(NC(=O)CSC2=NC(=O)CC(C)=N2)cc1	27%
COc1ccc(-c2cc(=O)[nH][nH]2)cc1	22%
CCn1c2ccccc2c2cc(NC(=O)CSc3nccc(=O)[nH]3)ccc21	49%
O=C(CSc1nnc(Nc2ccccc2)s1)NN1C(=O)NC2(CCCCC2)C1=O	57% (active)
COc1ccc(NC(=O)CSc2nc(O)cc(=O)n2C)cc1	29%
S=c1nc(-c2cccc(Cl)c2)[nH][nH]1	22%
CCOc1ccc(NC(=O)Nc2ccc3nccnc3c2)cc1	25%
Cc1ccc(-n2c(C)cc(C(=O)COC(=O)c3ccc[nH]c3=O)c2C)cc1	43%
COc1cc(NC(=O)CSc2nc3ccccc3cc2C)c(C(=O)O)cc1OC	67% (active)
CCc1ccc(Nc2nnc(SC3CCOC3=O)s2)cc1 (stereo unspecified)	43%
CCc1cc2ccccc2nc1SCC(=O)Nc1cc(OC)c(OC)cc1C(=O)O	68% (active)
C=CCn1c(SCC(=O)Nc2cccc3ccccc23)nc(O)c(CC)c1=O	31%
